Reference: PubChem BioAssay (NCI)
The panel holds about 83,000 compounds, 20% with a hit somewhere; the sample as a whole holds those more often.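 Each cell line was grown in a 96-well plate and treated with one concentration of compound for 48 hours. Values below 10 were considered active.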 Values without a mark were called inactive. Active and inactive are the calls of the source.

system: BT-549 breast; assay: NCI-60 one-dose screen, 48 h (100 = growth as untreated, 0 = no growth, -100 = all killed); details: 10 µM unless noted

Row | SMILES | growth
1 | CCN(C(=O)CN1C(=O)/C(=C/c2ccco2)SC1=S)C1CCS(=O)(=O)C1 (configuration not stated) | 97%
2 | CC[C@@]12CC(C(=O)OC)=C3Nc4cc5c(cc4[C@@]34CCN(C[C@H]3O[C@H]31)[C@@H]24)[C@@H]1[C@H](O5)[C@@H](O)[C@@]2(CC)CC(C(=O)OC)=C3Nc4cc(O)ccc4[C@@]34CCN1[C@@H]24 | -87.6% (active)
3 | CN(C)CCCc1ccc(Nc2cnn(C)c(=O)c2Cl)cc1 | 115%

system: MDA-MB-435 melanoma; assay: as above; details: 10 µM unless noted

Row | SMILES | growth
4 | O=C(CSc1nnc(-c2ccc(-c3nc4ccccc4[nH]3)cc2)o1)Nc1ccc(Br)cc1 | 18.3%
5 | COc1ccc2c(c1)N=c1c-2cc2c(O)[nH]c(=S)n2c1=O | 2.49% (active)
6 | CN(C(=O)CN1C(=O)/C(=C/c2ccco2)SC1=S)C1CCS(=O)(=O)C1 (configuration not stated) | 97%
7 | CCOc1ccc2[nH]c(=O)c(C(c3nnnn3CC3CCCO3)N3CCN(Cc4ccccc4)CC3)cc2c1 (configuration not stated) | 99.3%
8 | N#CC1=C(c2cccs2)Nc2c(c(-c3ccccc3)nn2-c2ccccc2)C12C(=O)Nc1ccc(Cl)cc12 (configuration not stated) | 41.2%
9 | COc1ccc(-c2nc3ccccc3n2CC(=O)N=Nc2c(O)[nH]c3ccc(OC)cc23)cc1 | 26.3%
10 | O=C(NC(=S)N1CCN(c2ncnc3c2cnn3-c2ccccc2)CC1)c1ccc(Br)cc1 | 80.3%
11 | COc1c(B(O)O)cc(F)cc1-c1nc2ccc3[nH]ncc3c2c2c1COCC2 | 87.1%
12 | CC1=C(C(=O)Nc2ccccc2)C(c2cccc(Cl)c2Cl)n2c(nc3ccccc32)N1 (configuration not stated) | 26.5%
